According to PubChem BioAssay (EPA / NIEHS):
The source made the active and inactive calls. Rule for the calls: active = hit-call score of the fitted dose curve at least 0.9, where 1 is the maximum; inactive = score below 0.9.

Legend:
Conditions in all cases: mRNA level, 48 h; actives raise or lower the signal
[1] = read-out: Broad substrate specificity ATP-binding cassette transporter ABCG2 (Homo sapiens) (UniProt Q9UNQ0); test: LTEA_HepaRG_ABCG2: Life Technologies and Expression Analysis (LTEA) Assay for ABC Transporter (ABCG2) using HepaRG (AID 2283465)
Summary of the method: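 Gene expression of ABCG2 in HepaRG liver cells is quantified by qRT-PCR following 48 h exposure across an eight-point series topping at 100 uM. Values come from bidirectional fitting relative to DMSO vehicle.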

[2] = read-out: ATP-citrate lyase (ACLY), ACLY (gene 47); test: LTEA_HepaRG_ACLY: Life Technologies and Expression Analysis (LTEA) Assay for ATP-citrate lyase (ACLY) using HepaRG (AID 2283466)
Summary of the method: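 ACLY expression changes in human HepaRG liver cells are quantified by qRT-PCR after 48 h exposure to test chemicals (maximum 100 uM, half-log steps). Values are fitted in both directions relative to 0.5% DMSO vehicle.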

[3] = read-out: Peroxisomal acyl-coenzyme A oxidase 1 (ACOX1) gene, ACOX1 (gene 51); test: LTEA_HepaRG_ACOX1: Life Technologies and Expression Analysis (LTEA) Assay for Peroxisomal acyl-coenzyme A oxidase 1 (ACOX1) gene using HepaRG (AID 2283467)
Summary of the method: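 Human HepaRG hepatic cultures, 48 h treatment with test chemicals up to 100 uM. ACOX1 expression read by qRT-PCR relative to 0.5% DMSO vehicle.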

[4] = read-out: Alkaline Phosphatase, Placental (ALPP) gene, ALPP (gene 250); test: LTEA_HepaRG_ALPP: Life Technologies and Expression Analysis (LTEA) Assay for Alkaline Phosphatase, Placental (ALPP) gene using HepaRG (AID 2283468);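 for AC50: differentiated human HepaRG liver cells in serum-free induction medium; ALPP transcript by TaqMan qRT-PCR normalized to ACTB GAPDH and POLR2A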
Summary of the method: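 Expression of ALPP was quantified by qRT-PCR against three housekeeping genes in human HepaRG cultures treated for 48 h with an eight-point concentration series up to 100 uM. Activity in either direction was fitted relative to 0.5% DMSO.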

[5] = read-out: Bcl-2 (BAD) gene, BAD (gene 572); test: LTEA_HepaRG_BAD: Life Technologies and Expression Analysis (LTEA) Assay for Bcl-2 (BAD) gene using HepaRG (AID 2283469)
Summary of the method: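 Activity values reflect up- or down-regulation of BAD mRNA in human HepaRG hepatic cells treated 48 h in serum-free medium, with eight-point half-log dosing capped at 100 uM and 0.5% DMSO vehicle.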

[6] = read-out: Bcl-2 (BAX) gene, BAX (gene 581); test: LTEA_HepaRG_BAX: Life Technologies and Expression Analysis (LTEA) Assay for Bcl-2 (BAX) gene using HepaRG (AID 2283470)
Summary of the method: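 qRT-PCR read-out of BAX mRNA, normalized to three housekeeping genes, after 48 h chemical exposure of human HepaRG cells in serum-free induction medium; eight-point half-log series, top 100 uM, 0.5% DMSO vehicle; bidirectional fit versus DMSO.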

[7] = read-out: adenosine kinase (ADK) gene, ADK (gene 132); test: LTEA_HepaRG_ADK: Life Technologies and Expression Analysis (LTEA) Assay for adenosine kinase (ADK) gene using HepaRG (AID 2283471)
Summary of the method: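 HepaRG (human liver), 48 h chemical exposure, 8-pt half-log series, top 100 uM, 0.5% DMSO vehicle. Readout: ADK mRNA by qRT-PCR vs housekeeping genes; bidirectional curve fit relative to DMSO baseline.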

[8] = read-out: Alpha-fetoprotein (AFP) gene, AFP (gene 174); test: LTEA_HepaRG_AFP: Life Technologies and Expression Analysis (LTEA) Assay for Alpha-fetoprotein (AFP) gene using HepaRG (AID 2283472);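 for AC50: AFP transcript by TaqMan qRT-PCR normalized to ACTB GAPDH and POLR2A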
Summary of the method: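 qRT-PCR (Fluidigm TaqMan) readout of AFP transcript, normalized to three housekeeping genes, fitted bidirectionally against 0.5% DMSO baseline. HepaRG cells received chemicals for 48 h in serum-free induction medium, top concentration 100 uM, half-log steps.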

[9] = read-out: BCL2L11 (gene 10018); test: LTEA_HepaRG_BCL2L11: Life Technologies and Expression Analysis (LTEA) Assay for Bcl-2 (BCL2L11) gene using HepaRG (AID 2283473)
Summary of the method: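 Cells were plated, cultured 48 h, switched to serum-free induction medium, then dosed in duplicate for 48 h at eight half-log concentrations up to 100 uM. Lysates underwent RNA isolation and TaqMan qRT-PCR; gain or loss versus DMSO was fitted.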

[10] = read-out: Apolipoprotein A-V (APOA5) gene, APOA5 (gene 116519); test: LTEA_HepaRG_APOA5: Life Technologies and Expression Analysis (LTEA) Assay for Apolipoprotein A-V (APOA5) gene using HepaRG (AID 2283474)
Summary of the method: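 Human liver HepaRG cells are treated 48 h with test chemicals (100 uM top, half-log dilutions, 0.5% DMSO). APOA5 mRNA induction or loss is measured by qRT-PCR relative to vehicle.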

[11] = read-out: Apoptosis regulator Bcl-2 (Homo sapiens) (UniProt P10415); test: LTEA_HepaRG_BCL2: Life Technologies and Expression Analysis (LTEA) Assay for Bcl-2 gene using HepaRG (AID 2283475);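 note: BCL2 transcript by TaqMan qRT-PCR normalised to ACTB GAPDH and POLR2A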
Summary of the method: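 qRT-PCR read-out (Fluidigm TaqMan) of BCL2 transcript, normalised to three housekeeping genes, after 48 h chemical exposure of HepaRG cells; 8-point half-log series, top 100 uM, 0.5% DMSO vehicle. Gain or loss of signal fitted relative to DMSO baseline.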

[12] = read-out: Bcl-2 (BID) gene, BID (gene 637); test: LTEA_HepaRG_BID: Life Technologies and Expression Analysis (LTEA) Assay for Bcl-2 (BID) gene using HepaRG (AID 2283476)
Summary of the method: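 HepaRG, 48 h exposure, 8-pt half-log series, top 100 uM, 0.5% DMSO vehicle, duplicates. Readout: BID mRNA by TaqMan qRT-PCR; housekeeping-normalized; bidirectional curve fit vs DMSO baseline.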

[13] = read-out: Caspase-3 (Homo sapiens) (UniProt P42574); test: LTEA_HepaRG_CASP3: Life Technologies and Expression Analysis (LTEA) Assay for cysteine-aspartic acid protease (CASP3) using HepaRG (AID 2283477)
Summary of the method: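 In HepaRG liver cells dosed for 48 h at up to 100 uM (eight-point, duplicate), CASP3 expression changes are scored by qRT-PCR. Activity is fitted in both directions with 0.5% DMSO as baseline.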

[14] = read-out: Cytochrome P450 (CYP24A1), CYP24A1 (gene 1591); test: LTEA_HepaRG_CYP24A1: Life Technologies and Expression Analysis (LTEA) Assay for Cytochrome P450 (CYP24A1) using HepaRG (AID 2283478)
Summary of the method: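 Human liver HepaRG cultures receive each chemical for 48 h across an eight-point half-log series topping at 100 uM in 0.5% DMSO. Induction or suppression of CYP24A1 mRNA is scored relative to vehicle after housekeeping-gene normalization.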

[15] = read-out: Cytochrome P450 (CYP1A2), CYP1A2 (gene 1544); test: LTEA_HepaRG_CYP1A2: Life Technologies and Expression Analysis (LTEA) Assay for Cytochrome P450 (CYP1A2) using HepaRG (AID 2283479);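 for AC50: TaqMan qRT-PCR transcript level normalized to ACTB GAPDH and POLR2A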
Summary of the method: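 Assesses CYP1A2 mRNA in human HepaRG liver cells after 48 h chemical exposure at up to 100 uM. Values come from qRT-PCR with bidirectional curve fitting relative to DMSO.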

[16] = read-out: cysteine-aspartic acid protease (CASP8), CASP8 (gene 841); test: LTEA_HepaRG_CASP8: Life Technologies and Expression Analysis (LTEA) Assay for cysteine-aspartic acid protease (CASP8) using HepaRG (AID 2283480)
Summary of the method: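 Concentration-response in duplicate up to 100 uM (half-log steps, 0.5% DMSO) on differentiated HepaRG cultures for 48 h. Expression change of CASP8 mRNA is determined by TaqMan qRT-PCR with housekeeping-gene normalization.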

[17] = read-out: Cytochrome P450 (CYP2B6), CYP2B6 (gene 1555); test: LTEA_HepaRG_CYP2B6: Life Technologies and Expression Analysis (LTEA) Assay for Cytochrome P450 (CYP2B6) using HepaRG (AID 2283481)
Summary of the method: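 Using 48 h treatment of HepaRG cells in serum-free induction medium, concentrations spanned half-log steps from 100 uM in 0.5% DMSO vehicle. CYP2B6 mRNA induction or loss is scored by qRT-PCR against DMSO.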

[18] = read-out: Cytochrome P450 2C19 (Homo sapiens) (UniProt P33261); test: LTEA_HepaRG_CYP2C19: Life Technologies and Expression Analysis (LTEA) Assay for CYP2C19 using HepaRG (AID 2283482)
Summary of the method: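 Human HepaRG liver cells received test chemicals for 48 h (highest 100 uM, half-log dilutions in 0.5% DMSO). CYP2C19 mRNA induction or loss is read by multiplexed qRT-PCR and fitted in both directions versus vehicle.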

[19] = read-out: CYP2C8 (gene 1558); test: LTEA_HepaRG_CYP2C8: Life Technologies and Expression Analysis (LTEA) Assay for CYP2C8 using HepaRG (AID 2283483)
Summary of the method: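 This is a transcriptional endpoint in HepaRG cultures: 48 h exposure, highest concentration 100 uM. CYP2C8 mRNA is quantified by TaqMan qRT-PCR.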

[20] = read-out: CYP2C9 (gene 1559); test: LTEA_HepaRG_CYP2C9: Life Technologies and Expression Analysis (LTEA) Assay for CYP2C9 using HepaRG (AID 2283484)
Summary of the method: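 Eight-point concentration-response (highest 100 uM, half-log dilutions) in HepaRG cells for 48 h; CYP2C9 expression by qRT-PCR normalized to ACTB, GAPDH, POLR2A. Bidirectional fit, DMSO baseline.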

Measured: AC50

Chain of Caspase-3 (Homo sapiens) (P42574 whole entry, looked up): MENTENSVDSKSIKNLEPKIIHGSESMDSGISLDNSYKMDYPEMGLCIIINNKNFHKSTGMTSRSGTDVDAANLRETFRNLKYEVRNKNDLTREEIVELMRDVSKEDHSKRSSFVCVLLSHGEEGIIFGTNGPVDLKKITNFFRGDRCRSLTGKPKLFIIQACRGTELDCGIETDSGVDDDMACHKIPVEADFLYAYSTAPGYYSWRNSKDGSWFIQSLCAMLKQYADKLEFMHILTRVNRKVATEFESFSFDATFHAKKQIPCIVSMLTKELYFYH
Chain of Cytochrome P450 2C19 (Homo sapiens) (P33261 whole entry, looked up): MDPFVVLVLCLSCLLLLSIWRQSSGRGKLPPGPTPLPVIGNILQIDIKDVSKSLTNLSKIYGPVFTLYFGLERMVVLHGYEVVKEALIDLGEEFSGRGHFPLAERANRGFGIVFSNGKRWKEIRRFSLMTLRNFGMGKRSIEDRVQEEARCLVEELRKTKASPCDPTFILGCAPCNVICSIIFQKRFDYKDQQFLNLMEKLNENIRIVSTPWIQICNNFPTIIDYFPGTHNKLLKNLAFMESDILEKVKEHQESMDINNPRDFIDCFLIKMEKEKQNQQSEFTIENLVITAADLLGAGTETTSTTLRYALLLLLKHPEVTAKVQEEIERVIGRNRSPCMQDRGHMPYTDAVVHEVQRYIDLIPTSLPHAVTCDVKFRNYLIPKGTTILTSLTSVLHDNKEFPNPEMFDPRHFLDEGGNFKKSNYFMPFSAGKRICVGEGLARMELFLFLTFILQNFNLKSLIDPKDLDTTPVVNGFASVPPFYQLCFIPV
Chain of Broad substrate specificity ATP-binding cassette transporter ABCG2 (Homo sapiens) (Q9UNQ0 whole entry, looked up): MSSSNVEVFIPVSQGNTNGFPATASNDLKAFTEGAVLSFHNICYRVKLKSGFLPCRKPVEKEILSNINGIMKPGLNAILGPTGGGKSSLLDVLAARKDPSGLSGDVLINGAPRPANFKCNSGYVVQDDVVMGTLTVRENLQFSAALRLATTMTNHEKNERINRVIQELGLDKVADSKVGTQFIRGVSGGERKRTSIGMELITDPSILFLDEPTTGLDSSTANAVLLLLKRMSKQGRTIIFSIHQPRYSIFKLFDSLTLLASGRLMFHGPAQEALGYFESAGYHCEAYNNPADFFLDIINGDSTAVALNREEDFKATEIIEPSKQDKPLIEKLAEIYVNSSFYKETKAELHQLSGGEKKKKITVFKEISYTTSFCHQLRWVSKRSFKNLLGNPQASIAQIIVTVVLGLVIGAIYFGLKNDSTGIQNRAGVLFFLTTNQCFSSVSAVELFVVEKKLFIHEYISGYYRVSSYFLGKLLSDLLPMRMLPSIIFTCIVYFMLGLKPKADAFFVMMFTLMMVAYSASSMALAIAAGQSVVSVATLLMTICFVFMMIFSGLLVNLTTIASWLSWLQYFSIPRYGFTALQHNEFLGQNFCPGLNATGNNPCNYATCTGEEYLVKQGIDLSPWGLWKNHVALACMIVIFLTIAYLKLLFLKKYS
Chain of Apoptosis regulator Bcl-2 (Homo sapiens) (P10415 whole entry, looked up): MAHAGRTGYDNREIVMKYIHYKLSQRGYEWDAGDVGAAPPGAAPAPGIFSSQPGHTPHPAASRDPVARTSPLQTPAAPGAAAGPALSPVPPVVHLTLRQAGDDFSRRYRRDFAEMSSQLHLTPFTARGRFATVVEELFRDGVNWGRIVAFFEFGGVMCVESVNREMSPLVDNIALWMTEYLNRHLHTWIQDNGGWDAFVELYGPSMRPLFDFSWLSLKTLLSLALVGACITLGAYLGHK

C=CN1CCCC1=O
inactive: all assays above

CCCCCCCCCCCCCCCCOS(=O)(=O)O
active: [8] 41.2 µM | [18] 43.1 µM
inactive: all other assays above

OC[C@H]1O[C@@](CO)(O[C@H]2O[C@H](CO)[C@@H](O)[C@H](O)[C@H]2O)[C@@H](O)[C@@H]1O
inactive: all assays above

CCOC(N)=O
inactive: all assays above

CNC(C)=O
inactive: all assays above

CC[C@H](C)C(=O)O[C@H]1C[C@H](O)C=C2C=C[C@H](C)[C@H](CC[C@@H](O)C[C@@H](O)CC(=O)O)[C@H]21
active: [2] 9.05 µM | [15] 3.09 µM
inactive: all other assays above

CCCCN1C(=O)[C@@H]([C@H](O)C2CCCCC2)NC(=O)C12CCN(Cc1ccc(Oc3ccc(C(=O)O)cc3)cc1)CC2
inactive: [6] | [12]
active: [1] 1.54 µM | [2] 0.672 µM | [3] 2.79 µM | [4] 7.87 µM | [5] 3.81 µM | [7] 1.01 µM | [8] 3 µM | [9] 4.66 µM | [10] 3.04 µM | [11] 12.7 µM | [13] 2.23 µM | [14] 9.92 µM | [15] 2.06 µM | [16] 3.02 µM | [17] 1.94 µM | [18] 2.02 µM | [19] 3.24 µM | [20] 1.7 µM

O=C(O)c1ccc2c(c1)nc(C(=O)NC1CCN(C3CC3)CC1)n2Cc1cc(-c2ccc(Cl)s2)on1
inactive: all assays above

O=S1(=O)CCCO1
inactive: all assays above

CCCCCCOC(=O)CC(CC(=O)OCCCCCC)(OC(=O)CCC)C(=O)OCCCCCC
active: [17] 12.3 µM
inactive: all other assays above

CCCCC(CC)C(=O)OCCOCCOCCOC(=O)C(CC)CCCC (stereo not given)
inactive: all assays above

CCCCCCCCCC
active: [15] 50 µM
inactive: all other assays above

CCCCOC(=O)c1ccccc1
active: [17] 50 µM
inactive: all other assays above
